Data taken from PubChem BioAssay AID738 (SRMLSC, 2007).
Hit rate of the full screen: of about 98,000 compounds, about 4,900 (5%) were called active. What follows is part of a selection rich in actives, with near analogues and random picks from the rest. Unmarked numbers belong to inactive results. No stated cut-off is given here; in the data, active means inhibition above about 30%; inactive means the rest.

test: yeast control strain growth suppression – counter-screen for post-Golgi transport modulator project, primary screen (AID 738); conditions: efflux-deficient yeast background strain, growth absorbance A615, 16 h; at 10 µM; stronger effect = higher value

Row | Compound | inhibition
1 | O=C(CN1CCN(S(=O)(=O)c2ccc3ccccc3c2)CC1)NC(=O)NC1CCCCC1 | 19.7%
2 | O=C(COC(=O)c1ccccc1SCC(=O)NC1CCCCC1)NC1CCCCC1 | 0.43%
3 | COc1ccc(OC)c(NC(=O)CN2CCN(C(=O)c3ccco3)CC2)c1 | 12.4%
4 | Cc1cccc(Cn2c(SCCO)nc3c2c(=O)n(C)c(=O)n3C)c1 | 3.8%
5 | C=CCNC(=S)NNc1ncnc2sc3c(c12)CC(C)(C)OC3 | 0%
6 | CSc1nc(N)c(C#N)c(-c2ccccc2Cl)c1C#N | 68.3% (active)
7 | O=C(CNS(=O)(=O)c1ccc(Br)s1)N1CCN(C(=O)c2ccco2)CC1 | -3.81%
8 | COc1ccc(C(=O)NC(=S)Nc2ccccc2N2CCN(S(C)(=O)=O)CC2)cc1OC | 31.7% (active)
9 | O=C(OCC(O)C(O)COC(=O)c1ccccc1)c1ccccc1 (stereo unspecified) | 5.59%
10 | Cc1cccc(NC(=O)CN2CCCN(S(=O)(=O)c3ccc(Br)s3)CC2)c1 | 41.2% (active)
11 | Nc1ccccc1SCc1cc([N+](=O)[O-])cc2c1OCOC2 | 13.6%
12 | Cc1cccc2cc(CN(Cc3nnnn3Cc3ccccc3)C3CCCC3)c(=O)[nH]c12 | 13.2%
13 | CC(=O)c1sc(NC(=O)c2cccc3ccccc23)nc1C | -0.59%
14 | Cc1cccc(NC(=S)Nc2ccc(Br)cc2)c1 | 0.28%
15 | CCC(c1nnnn1Cc1ccco1)N(CCc1ccccc1)Cc1cc2ccc(OC)cc2[nH]c1=O (stereo unspecified) | 5.86%
16 | CCC(C)NC(=O)CCCc1ccccc1 (stereo unspecified) | 28.4%
17 | O=C(CCOc1ccccc1)NCc1ccccc1 | 39.4% (active)
18 | COc1ccccc1N1CCN(C(=O)CN(Cc2ccc(Cl)cc2)S(C)(=O)=O)CC1 | 1.33%
19 | Cc1noc(C)c1CSCC(=O)Nc1nc2ccc(Oc3ccccc3)cc2s1 | 56.3% (active)
20 | O=C(COc1ccccc1F)NC1CC1 | -0.64%
21 | O=C(NCCCN1CCOCC1)c1cc2c(s1)CCC2 | -14.4%
22 | Cc1ccc(-c2nn(C(C)(C)C)c3ncnc(N)c23)cc1 | 52.1% (active)
23 | CC(Sc1nc2ccccc2c(=O)n1Cc1ccco1)C(=O)c1ccccc1 (stereo unspecified) | 20.6%
24 | c1cnc(Nc2nc(-c3ccc4ccccc4c3)cs2)nc1 | 2.57%
25 | COCCOC(=O)C1=C(C)NC(=O)NC1c1ccc(Cl)cc1 (stereo unspecified) | 2.51%
26 | Nc1nc(Br)c2ccccc2c1-c1ccc(F)cc1 | 11.8%

Row | Compound | inhibition
27 | O=C(COC(=O)CCC(=O)c1cccs1)NCc1ccco1 | 34.5% (active)
28 | O=C(c1ccccc1)c1cc(-c2ccccn2)c(N2CCOCC2)s1 | 18%
29 | CCOC(=O)C1Cn2c(nc3c(c2=O)C(C)(CC)Cc2ccccc2-3)S1 (stereo unspecified) | 39.9% (active)
30 | CC(Sc1nnc(Cc2ccc([N+](=O)[O-])cc2)o1)C(N)=O (stereo unspecified) | 5.64%
31 | COC(=O)c1c(CCl)noc1C(=O)NC(C)C | -6.4%
32 | COC(=O)CN(C(=S)Nc1ccc(Cl)cc1)C1CC(=O)N(c2ccc(OC)cc2)C1=O (stereo unspecified) | 7.41%
33 | COc1ccc(Cl)cc1NC(=O)CN(C)C(=O)CNC(=O)C12CC3CC(CC(C3)C1)C2 | 11.5%
34 | Cc1cccc(-n2cnc(C(=O)Nc3cccnc3)c2)n1 | 31.6% (active)
35 | CC(c1ccco1)N(C(=O)COc1ccccc1[N+](=O)[O-])c1ccccn1 (stereo unspecified) | 14.2%
36 | O=C(c1cc(-c2ccccc2O)on1)N1CCCC1 | 12%
37 | CCOc1ccc(OCC)c(NC(=O)CN(C)S(=O)(=O)c2cccc3nsnc23)c1 | 0.74%
38 | COc1ccc(C(=O)N2CCc3cc(OC)c(OC)cc3C2c2cccc([N+](=O)[O-])c2)cc1 (stereo unspecified) | 20%
39 | COc1cc(/C=N/NC(=O)Nc2ccccc2)ccc1OCCOc1ccccc1C | -1.48%
40 | Cc1cccc(C)c1-n1c(C)cc(/C=C2\C(=O)NN(c3ccccc3)C2=O)c1C | 20.6%
41 | Cc1[nH]c(=O)c(C(=O)/C=C/c2ccccc2)c2c1CCCC2 | 24.5%
42 | COCCOC(=O)C1=C(C)NC(=O)CC1c1cc2c(cc1Br)OCO2 (stereo unspecified) | -3.67%
43 | COc1cc(OC)c(C(=O)NC2CC(C)(C)NC(C)(C)C2)cc1OC | -5.38%
44 | COc1ccc(/C=C2/S/C(=N/N=C3\CC4CCC3(C)C4(C)C)NC2=O)cc1 (stereo unspecified) | -0.57%
45 | O=C(CCNS(=O)(=O)c1ccccc1C(F)(F)F)NCc1ccc2c(c1)OCO2 | -1.95%
46 | C=C(C)COc1ccc(-c2n[nH]c(C)c2-c2ccccc2)c(O)c1 | 34.8% (active)
47 | COC(=O)c1cc(OC)ccc1-c1ccc(OC)cc1 | 18.8%
48 | O=C(NC1CCN(Cc2ccccc2)CC1)c1ccccc1F | 6.56%
49 | O=C(CCc1ccc(S(=O)(=O)NC2CCCCC2)cc1)NCc1ccccc1 | 1.21%
50 | COc1cccc(CNc2nc3nc4c(c(=O)n3[nH]2)CCC4)c1 | 3.19%
51 | CCNc1nc(N)nc(-c2cc(Cl)ccc2OC)n1 | -4.76%
